Compound activity: PubChem, several laboratories
CendR NRP1 mod – modulators of CendR peptide binding to human neuropilin-1; O14786; FAM-RPARPAR peptide binding to NRP-1, fluorescence polarization; inhibition, % at 25 µM; 360,000 compounds, 0.85% hits;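 active means inhibition or corrected inhibition above about 18%, plus a signal ratio from 0.5 to 1.5, limit read from the data, passing the limit was not always enough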
MPTP inh – permeability transition pore inhibition; isolated mouse mitochondria, Ca2+ swelling absorbance, 30 min; inhibition, % at 10 µM; 360,000 compounds, 1.4% hits;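 active means inhibition of 50% or more, scaled per plate between neutral and stimulator controls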;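 further: 0% = DMSO wells given calcium and 100% = 1 mM EGTA wells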
F508del corr – correctors of CFTR F508del function in bronchial epithelial cells | CFBE cells, YFP halide quenching; stimulated with forskolin plus potentiator P3; % fluorescence drop versus neutral controls | 350,000 compounds, 0.36% hits | activity (quench increase), % at 7.58 µM | AID 720511;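 active means mean added fluorescence quench of at least 8% versus neutral control, with both replicates also reaching 8%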;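 further: cells transiently co-express mutant CFTR-F508del with the halide-sensitive YFP; corrector assay measuring rescue of mutant channel to the surface after 24 h compound exposure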
ATG4B inhibitor – ATG4B (human) cysteine protease inhibition. 340,000 compounds, 0.51% hits. ATG4B cleavage of LC3-PLA2, NBD-HPC fluorescence, 1 h. AID 504462. inhibition, % at 8.33 µM. Q9Y4P1; in the data active means inhibition above about 40%
SKN-1 inh – C. elegans SKN-1 inhibition | inhibition, % at 21.8 µM | 360,000 compounds, 0.49% hits | C. elegans VP596 Pgst-4::GFP/RFP ratio, acrylamide-induced, 24 h;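 active means interference check ratio from 0.5 to 1.5 plus GFP to RFP signal ratio inhibition reaching or exceeding a fixed threshold, cut at about 30% in these data, passing the limit was not always enough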
ATG4B confirm – ATG4B (human) inhibition, single-dose confirmed. shares compounds with ATG4B inhibitor. 320 compounds, 92% hits. inhibition, % at 8.33 µM. ATG4B protease fluorescent substrate cleavage assay; in the data active means inhibition above about 39%
PLA2 counter – inhibits human PLA2, flagging false ATG4B inhibitors. shares compounds with ATG4B inhibitor. purified PLA2, NBD-C6-HPC fluorescence, 45 min. inhibition, % at 8.33 µM. 1,600 compounds, 66% hits. AID 588402; in the data active means inhibition above about 50%
Numbers without * were called inactive; . = not tested or not shown. Sampled rows, rich in hits. Any-hit rate of the full collection: about 2.7%.

SMILES	CendR NRP1 mod	MPTP inh	F508del corr	ATG4B inhibitor	SKN-1 inh	PLA2 counter	others
COc1cccc(CNC(=O)C2CCN(S(=O)(=O)c3ccc4c(c3)CC(C)N4C(=O)C3CC3)CC2)c1 (stereo not given)	9	0	-1	56*	-9	58*
COc1ccc(C(=O)Nc2cc(C(=O)c3ccccc3)c(C)oc2=O)cc1	-15	4	.	44*	-1	38	ATG4B confirm=69*
CCC(C)[C@H](Nc1nc(-c2ccccc2)nc2c1oc1ccccc12)C(=O)O (stereo not given in full)	4	-2	.	44*	9	54*
NC(=O)C1CCN(C(=S)c2ccc(-c3ccc(Br)cc3)o2)CC1	6	-1	0	51*	-4	41
Cc1ccc(C(=O)NC(=S)Nc2ccccc2C(F)(F)F)cc1C	-20	0	.	45*	15	47	ATG4B confirm=62*
CCCCOC(=O)Nc1ccc(N2CCOCC2)cc1	-12	-1	.	-2	14	.
CCCCCCCCCCCCCCC(O)C[N+](C)(CCO)CCO (stereo not given)	-7	2	1	43*	19	42	ATG4B confirm=64*
C[C@@H]1CN([C@H](C)CO)C(=O)c2c(c3ccccc3n2C)-c2ccccc2CO[C@H]1CN(C)S(=O)(=O)c1ccc(Cl)cc1	.	.	-1	.	.	.
Cc1ccc(NC2=C/C(=N/S(=O)(=O)c3cccs3)c3ccccc3C2=O)cc1C	7	5	.	-1	-14	.
COc1cc(NC(=O)CSCC(=O)N(C)C2CCCCC2)cc(OC)c1	1	1	-3	-17	7	.
C[C@@H]1CCCCO[C@@H](CN(C)C(=O)Nc2ccc3c(c2)OCO3)[C@@H](C)CN([C@H](C)CO)C(=O)c2cc(NC(=O)c3ccccc3)ccc2O1	.	.	1	.	.	.
CCOC(=O)C1=C(c2ccccc2)NC(SCC(=O)Nc2ccccc2C)=C(C#N)C1c1ccco1 (stereo not given)	-6	21	.	66*	30	72*
CCc1ccc(N2C(=O)CN(Cc3cccs3)C2=S)cc1	6	1	0	65*	-1	81*
Cc1noc(C)c1NC(=O)N(C)C[C@@H]1OCCCC[C@@H](C)Oc2ccc(NS(=O)(=O)c3ccccc3)cc2C(=O)N([C@H](C)CO)C[C@@H]1C	.	.	3	.	.	.
CCOC(=O)c1sc(NC(=O)CSc2ccccn2)c(C#N)c1C	7	3	.	6	5	.
Cc1cc(NS(=O)(=O)c2ccc(Nc3nc(-c4ccc(C)c(C)c4)cs3)cc2)no1	-7	-28	.	44*	14	38	ATG4B confirm=71*
C[C@@H]1CN([C@H](C)CO)C(=O)c2cc(NS(=O)(=O)c3cccs3)ccc2O[C@@H](C)CCCCO[C@@H]1CN(C)C	.	.	-3	.	.	.
CC1=CN2C(=N)/C(=C/c3ccc(Sc4ccc(C)cc4)o3)C(=O)N=C2S1	-19	50	.	43*	2	56*
Cc1ccccc1-c1cc(=O)c2ccccc2o1	-3	0	-1	6	4	.
O=C(NCc1ccc(F)cc1)c1ccccc1OCc1ccccc1	-1	4	.	47*	3	52*
Cc1cc(=O)oc2cc(OCC(=O)Nc3cccc(S(=O)(=O)N(C)C)c3)ccc12	3	3	.	40*	-2	-1
Cc1cc(OC(=O)c2cccs2)ccc1C(C)C	0	-1	.	42*	-10	47	ATG4B confirm=49*
CCCc1ccc(OC(=O)c2cccs2)cc1	-2	0	.	43*	-2	28	ATG4B confirm=70*
CCc1nc(SCC(=O)N2CCN(C(=O)c3ccco3)CC2)c2c3c(sc2n1)CCCC3	6	0	.	44*	-11	64*
O=C(NNc1ccc(C2CCCCC2)cc1)C(O)(c1ccccc1)c1cccs1 (stereo not given)	-14	1	-2	67*	7	70*
SMILES	CendR NRP1 mod	MPTP inh	F508del corr	ATG4B inhibitor	SKN-1 inh	PLA2 counter	others
Cc1cc(Nc2ccc(Cl)cc2)n(-c2cccc(Cl)c2)n1	-2	35	.	41*	-8	63*
CC(C)S(=O)(=O)c1csc(C(=O)NNC(=O)Nc2ccccc2)c1Cl	2	2	0	4	17	.
O=C(NCc1nnc2c3ccccc3c(-c3ccccc3)nn12)c1ccc(Cl)cc1	0	13	.	42*	-3	58*
C/C(CCc1oc2ccc(Cl)cc2c1-c1ccc(C)o1)=N\O	-5	4	.	46*	-2	71*
COc1ccc(C(=O)On2c(-c3ccc(Br)cc3)nc3ccccc3c2=O)cc1	-11	9	-1	56*	-13	66*
Cc1nc(C)c(C(=O)NCc2ccc(Cl)cc2)o1	-16	14	-1	-4	12	.
CCCC(=O)N1CCC2(CC1)CN(Cc1cccnc1)[C@H](CO)c1[nH]c3cc(OC)ccc3c12	.	.	1	.	.	.
CC(/C=C1\SC(=S)N(NS(=O)(=O)c2ccccc2)C1=O)=C\c1ccccc1	-61	37	-2	49*	-11	47	ATG4B confirm=59*
Cc1ccc(NC(=S)NNc2ccc([N+](=O)[O-])cc2S(=O)(=O)Nc2ccccc2C(=O)O)cc1C	-10	9	.	74*	-5	71*
CCOC(=O)c1ccc(N=C2SC(C(=O)NC)CC(=O)N2Cc2ccc(F)cc2)cc1 (stereo not given)	5	0	3	1	3	.
COc1ccc2oc(=O)c(/C(N)=N/NC(=O)c3ccncc3)cc2c1	-10	-1	-2	9	38*	.
C[C@@H]1CN([C@H](C)CO)C(=O)c2cc(NC(=O)Nc3ccc(C(F)(F)F)cc3)ccc2O[C@@H](C)CCCCO[C@@H]1CN(C)Cc1ccc(C(=O)O)cc1	.	.	1	.	.	.
COC(=O)c1cc2c(-c3ccccc3)cc3ccccn3c-2c1C(=O)OC	-4	14	.	-2	37	.
COc1ccc(NC(=O)N(C)C[C@@H]2Oc3ccc(NC(=O)c4ccncc4)cc3CC(=O)N([C@@H](C)CO)C[C@H]2C)cc1	.	.	-1	.	.	.
NC(=O)c1ccc(N2CCN(c3ccccc3F)CC2)c([N+](=O)[O-])c1	6	-2	-3	45*	-2	50*
O=C(NCC[C@@H]1CC[C@H](NS(=O)(=O)Cc2ccccc2)[C@@H](CO)O1)C1CCCCC1	.	.	-5	.	.	.
O=C(Nc1cccnc1)c1cc(-c2ccc(Cl)c(Cl)c2)on1	-7	1	0	-7	3	.
CCc1ccc(N2C(=O)CN(Cc3ccccc3)C2=S)cc1	1	-1	-3	12	3	.
CC1=CC(C)(C)NC(=S)N1c1cc(C)cc(C)c1	7	2	-2	0	6	.
Cc1c(N)c(C(C)(C)C)cc(C(C)(C)C)c1[N+](=O)[O-]	1	22	.	10	19	.
O=C(/C=C\c1ccccc1OC(=O)c1ccccc1F)c1cc2ccccc2o1	-8	2	.	45*	-7	51*
CCCNC(=O)[C@H]1[C@H](CO)[C@H]2Cn3c(ccc(-c4cccnc4)c3=O)[C@H]2N1CCC	.	.	1	.	.	.
